Peg3 prom inh = reduces Peg3 promoter-driven luciferase expression in HeLa | HeLa PEG-Prom luciferase reporter, luminescence, overnight | inhibition, % at 20 µM | 360,000 tested, 1.7% active | AID 588405;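 active means inhibition of at least 50% at 20 µM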
Shn3 inh set2 = inhibitors of Schnurri-3 3'UTR reporter in osteoblasts; inhibition, % at 12.5 µM; Clone20 osteoblast Shn3 3'UTR firefly luciferase, 24 h; 360,000 tested, 0.52% active;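 active means mean inhibition of at least 75% with every replicate also reaching 75%; inconclusive means mean inhibition at least 75% but some replicate below; inactive means mean inhibition below 75%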;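 further: 0% = median of neutral control wells and 100% = pilot-screen positive control compound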
EWS-Fli inh = inhibitors of EWS/Fli oncoprotein transcriptional activity; AID 651661; A673 NR0B1-luciferase reporter, viability-normalised; inhibition, % at 12.6 µM; 350,000 tested, 0.67% active;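 active means mean inhibition of at least 50% after viability correction, with every replicate also passing that limit; inconclusive means mean reaches 50% but only one of two replicates passes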;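 further: firefly luciferase signal divided by Alamar Blue viability fluorescence both relative to DMSO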
ABHD5-PLIN5 inh = blocks binding of human ABHD5 to perilipin-5; Q00G26+Q8WTS1; Split G. princeps luciferase complementation, luminescence, 4 h; inhibition, % at 4 µM; 360,000 tested, 0.78% active; AID 602281;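 active means inhibition above the mean inhibition across every tested compound plus 3 SD, cut at about 22% in these data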;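 further: 0% = DMSO only wells and the 100% control is not disclosed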
Target sequence (Q00G26 whole entry, looked up): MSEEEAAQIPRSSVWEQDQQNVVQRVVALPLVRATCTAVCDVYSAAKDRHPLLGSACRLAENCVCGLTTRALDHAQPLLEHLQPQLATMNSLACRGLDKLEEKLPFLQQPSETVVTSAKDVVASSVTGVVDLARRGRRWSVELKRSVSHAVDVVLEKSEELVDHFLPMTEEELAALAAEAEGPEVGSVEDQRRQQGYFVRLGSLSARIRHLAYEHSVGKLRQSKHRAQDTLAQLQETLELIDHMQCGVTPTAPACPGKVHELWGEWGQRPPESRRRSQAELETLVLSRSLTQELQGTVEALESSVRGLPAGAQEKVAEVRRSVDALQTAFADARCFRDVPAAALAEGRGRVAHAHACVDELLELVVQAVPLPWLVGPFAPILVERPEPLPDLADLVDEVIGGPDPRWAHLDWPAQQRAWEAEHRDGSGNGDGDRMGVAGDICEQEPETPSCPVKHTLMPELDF
Target sequence (Q8WTS1 whole entry, looked up): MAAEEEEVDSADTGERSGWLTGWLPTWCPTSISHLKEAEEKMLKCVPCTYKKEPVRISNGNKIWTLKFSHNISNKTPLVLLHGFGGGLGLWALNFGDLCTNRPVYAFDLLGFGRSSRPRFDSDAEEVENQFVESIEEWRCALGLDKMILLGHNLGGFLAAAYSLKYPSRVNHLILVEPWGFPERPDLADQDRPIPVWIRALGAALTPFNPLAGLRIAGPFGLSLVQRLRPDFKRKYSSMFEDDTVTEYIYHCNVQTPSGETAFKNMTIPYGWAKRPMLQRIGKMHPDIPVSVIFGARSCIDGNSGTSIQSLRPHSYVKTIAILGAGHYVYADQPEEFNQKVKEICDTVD
TRPM1 prom inh = inhibitors of MITF-driven TRPM1 promoter in melanoma cells; SK-MEL-5 TRPM1 promoter luciferase, 24 h; inhibition, % at 12.5 µM; 330,000 tested, 0.83% active;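 active means mean inhibition across replicates of 60% or more, whatever share of single replicates reaches that level; inconclusive means some that reach 60%, reason not given; inactive means mean inhibition across replicates below 60%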
PAX8 reporter = lowers PAX8-driven luciferase in RMG-I cells; RMG-I TPO-luciferase reporter, SteadyGlo, 24 h; inhibition, % at 12.6 µM; 360,000 tested, 1.2% active; AID 652154;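 active means mean replicate inhibition at least 60% with every replicate also reaching 60%; inconclusive means only one of the two criteria is met; inactive means mean below 60% and not all replicates reaching 60%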;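 further: luciferase light reporting Pax8 driven TPO promoter activity; plate controls were median of neutral control wells for no effect and mitoxantrone controls for full effect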
ABHD5 PLIN5 conf = ABHD5-PLIN5 interaction inhibition, confirmed. shares compounds with ABHD5-PLIN5 inh. biochemical ABHD5-PLIN5 interaction, luminescence. inhibition, % at 4 µM. 2,200 tested, 67% active. AID 651612; in the data active means inhibition above about 23%;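 further: 0% = DMSO vehicle wells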
HNF4 counter = counter-screen for ABHD5-PLIN5 inhibitors: HNF4 split-luciferase; shares compounds with ABHD5-PLIN5 inh; HNF4 dimerization, luminescence, biochemical; inhibition, % at 4 µM; 2,200 tested, 77% active; AID 651674;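 active means mean inhibition across replicate wells exceeding the computed hit threshold, cut at about 13% in these data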;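 further: light from luciferase halves that rejoin when HNF4 fusion proteins dimerize; 0% = DMSO only wells and the 100% control is not given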
The depositor's hits bear a star; ? = inconclusive; nt = no result given. In the library only some 3% were active in any assay of this set; here they are far more common.

SMILES	Peg3 prom inh	Shn3 inh set2	EWS-Fli inh	ABHD5-PLIN5 inh	TRPM1 prom inh	PAX8 reporter	ABHD5 PLIN5 conf	HNF4 counter
COc1ccc2c3c1O[C@H]1C(=O)CC[C@H]4[C@@H](C2)N(C)CC[C@]314	-5	13	-4	4	-3	nt	nt	nt
CCOc1ccc(-n2c(O)c(/C=C3\C=Nc4ccccc43)c(=O)[nH]c2=O)cc1	28	-21	9	29*	12	13	14	38*
C=C1C(=O)O[C@H]2[C@H]1[C@H](OC(=O)CC(=O)O[C@@H]1C[C@@H](C)[C@@H]3C=CC(=O)[C@@]3(C)[C@H]3OC(=O)C(=C)[C@H]13)C[C@@H](C)[C@H]1C=CC(=O)[C@]12C	22	85	4	74*	10	68*	91*	90*
O=C(Cc1ccncc1)N1CCCCN2[C@H](CO)[C@@H](c3ccc(C#Cc4ccccc4F)cc3)[C@H]2C1	nt	nt	-13	nt	nt	-4	nt	nt
COc1cccc(-c2sc3ccccc3c2-c2ccc(OCCN3CCOCC3)cc2)c1	26	27	15	13	-11	9	nt	nt
COC(=O)[C@@H]1[C@@H](CO)[C@@H]2Cn3c(ccc(-c4ccccc4F)c3=O)[C@H]1N2C(=O)C1CCC1	nt	nt	2	nt	nt	nt	nt	nt
O=C1CC(=O)N(c2ccccc2)C(=O)N1	6	-3	-2	29*	3	-4	5	24*
CC1(C)C[C@H]2C=C(C=O)[C@]3(C=O)C[C@]3(C)[C@H]2C1	105*	97*	28	63*	88*	nt	70*	4
CCCC#Cc1ccc([C@@H]2[C@H]3CN(C(=O)Cc4ccccn4)CCCCN3[C@H]2CO)cc1	nt	nt	0	nt	nt	-2	nt	nt
CN1C(=O)C(=Cc2ccc(Sc3ccccc3)o2)C(=O)N(C)C1=O	37	42	-1	10	2	0	nt	nt
CNc1cc(Cl)c2nonc2c1[N+](=O)[O-]	107*	90*	31	32*	96*	?	36*	80*
Cc1cccc(N2C(=O)NC(=O)/C(=C\C=C\c3ccco3)C2=O)c1	45	98*	67*	24*	98*	8	93*	70*
Cn1cc(/C=C2\C(=O)NC(=O)N(c3ccccc3)C2=O)c2ccccc21	22	5	6	29*	-17	8	14	15*
C/C=C/c1ccc([C@@H]2[C@H](CO)N3CCCCN(C(=O)Cc4cccnc4)C[C@@H]23)cc1	nt	nt	-4	nt	nt	5	nt	nt
Cc1ccc(N2C(=O)NC(=O)/C(=C\C=C\c3ccco3)C2=O)cc1	47	71	56*	25*	102*	10	95*	73*
CCOC(=O)[C@]12Cc3cc(Cl)ccc3[C@H]1N(C1CCCCC1)C(=O)c1cc(OC)ccc12	nt	nt	68*	61*	nt	105*	39*	58*
Cc1ccc(-c2nc(N(C)C3CCN(C)CC3)c3ccccc3n2)cc1	37	43	nt	15	-8	nt	nt	nt
COc1ccc(C(=O)CN2CCOCC2)cc1F	5	-1	nt	31*	3	nt	-3	9
Nc1c(C(=O)NCc2ccco2)c2nc3ccccc3nc2n1CCN1CCCCC1	26	23	nt	24*	10	nt	12	8
COC(=O)[C@@H]1[C@@H](CO)[C@@H]2Cn3c(ccc(-c4ccccc4F)c3=O)[C@H]1N2Cc1ccncc1	nt	nt	-1	nt	nt	-8	nt	nt
CC(C)(O)/C=C/C(=O)C(C)(O)C1C(O)CC2(C)C3CC=C4C(C=C(O)C(=O)C4(C)C)C3(C)C(=O)CC12C (stereo not given)	99*	89*	30	42*	nt	91*	68*	50*
O=C1NC(=O)C(=Cc2ccc(-c3ccc(F)cc3O)o2)C(=O)N1	9	18	27	25*	46	13	73*	86*
COc1ccccc1CN1[C@H](CO)[C@@H](c2ccccc2)C12CN(C(=O)Cc1ccccc1)C2	nt	nt	0	nt	nt	21	nt	nt
O=C1NC(=O)N(c2ccccc2F)C(=O)/C1=C/c1ccc(Oc2ccc([N+](=O)[O-])cn2)cc1	11	-4	-9	24*	2	-28	69*	47*
COc1cc2c(cc1/C=C/[N+](=O)[O-])OCO2	110*	71	19	66*	79*	37	96*	101*
